Results reported in PubChem BioAssay (NCATS).
Results filed as inconclusive are left out. The source made the active and inactive calls. Calls come from the whole dose curve; as a rule, active = well fitted curve in the direction sought with a large enough effect; inconclusive = small, poorly fitted or top-dose-only effect, or another doubt; inactive = no such curve, though single readings can be large; an effect the other way counts as inactive or inconclusive.

Tests used:
[1] = molecular target: Calcium and integrin-binding protein 1 (Homo sapiens) (UniProt Q99828); experiment: Primary qHTS for Identification of Calcium Integrin Binding Protein 1 (CIB1) Competitor (AID 1508620);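 note: GST tagged CIB1 binding a fluorescein labelled alphaIIb integrin peptide tracer; top concentration of the series differs between compounds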
Calcium and integrin-binding protein 1 (Homo sapiens), sequence (Q99828 whole entry, looked up): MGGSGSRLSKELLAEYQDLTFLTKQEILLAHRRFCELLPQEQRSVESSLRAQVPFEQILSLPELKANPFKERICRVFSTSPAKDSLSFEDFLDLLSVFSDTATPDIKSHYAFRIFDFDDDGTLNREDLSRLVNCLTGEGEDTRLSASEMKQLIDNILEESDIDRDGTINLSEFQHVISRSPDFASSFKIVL
Outline: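 Fluorescence polarization competition: CIB1-GST (1 uM final) preincubated with compound 15 min at room temperature, then FITC-labeled alphaIIb peptide (100 nM final) added for another 15 min. Polarization read at Ex 480/Em 540.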

[2] = Primary qHTS for inhibitors of nuclear receptor binding SET domain protein 2 (NSD2) in an isogenic RCH-ACV NSD2 p.E1099K mutant (9B) (AID 1645876); note: nearly all actives have a fitted effect of over 70% in size
[3] = Primary qHTS for inhibitors of nuclear receptor binding SET domain protein 2 (NSD2) in an RCH-ACV wild type WT cells (2C) (AID 1645877); note: nearly all actives have a fitted effect of over 70% in size

Measured: Potency

C=C1CC[C@@H]2[C@@](C)(CO[C@@H]3O[C@H](CO)[C@@H](O)[C@H](O)[C@H]3O)[C@H](O)CC[C@@]2(C)[C@@H]1CC/C(C)=C/CO[C@@H]1O[C@H](CO)[C@@H](O)[C@H](O)[C@H]1O
inactive: [1] | [2] | [3]

CC(=O)O[C@H]1C[C@@]2(C)[C@@H](CC[C@H]3[C@@]4(C)C=CC(=O)[C@@H](C)[C@@H]4[C@H](OC(C)=O)C(=O)[C@@]32C)/C1=C(\CCC=C(C)C)C(=O)O
inactive: [1] | [2] | [3]

C[C@@H]1CC2OC(=O)C3=C2C(CCC3O)[C@@]12C[C@@H](c1ccoc1)OC2=O (some centres undefined)
inactive: [1] | [2] | [3]

CC(=O)/C=C/C1(O)C(C)CC(O[C@@H]2O[C@H](CO)[C@@H](O)[C@H](O)[C@H]2O)CC1(C)C (some centres undefined)
inactive: [1] | [2] | [3]

CC(C)=C1CC2[C@](C)(CC[C@@H](OC(=O)C3(C)OC3C)[C@@]2(C)O)CC1=O (some centres undefined)
inactive: [1] | [2] | [3]

C/C(=C\CO)CC/C=C(\C)C(=O)O[C@@H]1O[C@H](CO)[C@@H](O)[C@H](O)[C@H]1O
inactive: [1] | [2] | [3]

OC[C@H]1O[C@@H](OCc2ccccc2)[C@H](O)[C@@H](O)[C@@H]1O
inactive: [1] | [2] | [3]

COc1cc(C(C)=O)ccc1O[C@@H]1O[C@H](CO)[C@@H](O)[C@H](O)[C@H]1O
inactive: [1] | [2] | [3]
